Test results taken from PubChem BioAssay AID687014 (The Scripps Research Institute Molecular Screening Center, 2013).
About 6,800 (1.8%) of roughly 370,000 compounds were called active. The sample as a whole holds a higher share of actives than the screen did. Values without a mark were called inactive.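 The calls were made as follows: active = activation above a cutoff set at the mean of all screened compounds plus 3 SD (cut at about 10% in these data); inactive = the rest.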

System: Nuclear hormone receptor DAF-12 (Heterodera glycines), GAL4 fusion
Assay: H. glycines DAF-12 receptor agonists, primary screen, cell-based, luminescence, HEK293, GAL4 fusion, UAS-luciferase (AID 687014);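 also: 0% = DMSO wells and 100% = sodium butyrate wells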
Conditions: HEK293 GAL4-hgDAF12 UAS-luciferase reporter, agonist luminescence; at 6.8 µM; active compounds read high; normalized to butyrate control

Row | SMILES | activation
1 | Cc1cc(C)c2nc(NC(=O)C3CCCO3)sc2c1 (stereo not drawn) | 11.9% (active)
2 | CC1(C)N=C(N)NC(Nc2ccc(Cl)cc2)=N1 | -2.03%
3 | Cc1ccc(S(=O)(=O)NCCC(=O)Nc2cccc(S(N)(=O)=O)c2)cc1C | 1.82%
4 | COc1ccc(N2CCN(CCNS(=O)(=O)c3ccc([N+](=O)[O-])cc3)CC2)cc1 | -4.01%
5 | COc1cccc(CNC(=O)[C@H]2CCCN2C(=O)[C@H]2CCCN2C(=O)C2CCCCC2)c1 | -1.24%
6 | COc1ccc(OCC(=O)NN2Cc3ccccc3C2=N)cc1 | 1.16%
7 | O=C(CSc1nnc(-c2ccccn2)n1-c1ccc(Cl)cc1)Nc1ccccc1-c1ccccc1 | -5.11%
8 | O=C(NCCc1csc(-c2ccccc2)n1)c1ccccc1F | -3.44%
9 | CCS(=O)(=O)c1ccc(-c2cccc(NC(=O)c3ccc(Br)o3)c2)nn1 | 3.52%
10 | O=C(NCc1ccccc1)[C@H]1CCCN1C(=O)[C@H]1CCCN1C(=O)c1cc(F)cc(F)c1 | -0.18%
11 | C[C@@H]1ON(C)[C@H]2C[C@H]3c4[nH]c5cccc(-c6ccc7c(c6)OCO7)c5c4CCN3C[C@@H]12 | -2.08%
12 | O=C(COC(=O)/C=C/c1ccc2c(c1)OCO2)NC1CCS(=O)(=O)C1 (stereo not drawn) | -2.83%
13 | O=C(O)C1CCCN1S(=O)(=O)c1ccc(Br)cc1 (stereo not drawn) | 0.88%
14 | C/C(=N\NC(=O)c1ccccc1F)c1ccccn1 | 10.8% (active)
15 | CCOC(=O)N1CCN(Cc2oc(CO)cc(=O)c2O)CC1 | 1.66%
16 | Cc1cnc(C(=O)N2CCCC(C(=O)c3ccc(C(F)(F)F)cc3)C2)cn1 (stereo not drawn) | 19.4% (active)
17 | CN(C)S(=O)(=O)c1cccc(C(=O)N/N=C\c2ccco2)c1 | 3.58%
18 | COc1cc(/C=C/C(=O)O)cc(S(=O)(=O)Nc2ccccc2SC)c1OC | 1.71%
19 | Cc1[nH]nc2c1C(c1ccc(Br)cc1)NC2=O (stereo not drawn) | 0.07%
20 | O=C(NCc1ccccc1Cl)c1ccc2c(=O)n(CC3CCCO3)c(=S)[nH]c2c1 (stereo not drawn) | 1.69%

Row | SMILES | activation
21 | CCCCNC(=O)C[C@H]1C[C@@]2(C(=O)OC)C(=C[C@H](COCc3ccccc3)O[C@@H]2C)N(Cc2ccc(Cl)cc2Cl)C1=O | 0.35%
22 | COc1ccc(Cn2cc(COC(=O)N(C)Cc3ccccc3)nn2)cc1 | 2.67%
23 | COc1ccnc(C(=O)N2CCC(Oc3cccnc3)CC2)c1 | -2.68%
24 | C[C@]12CCC(=O)C=C1C=CC1C2CC[C@@]2(C)C1CC[C@@]21CCC(=O)O1 (stereo partly drawn) | -2.47%
25 | O=C(Nc1ccc2c(c1)OCO2)C1CC(c2c(F)cccc2Cl)=NO1 (stereo not drawn) | 7.76%
26 | O=C(CSc1nnc(-c2ccccc2)n1Cc1ccco1)Nc1ccccc1-c1ccccc1 | 0.11%
27 | CCOC(=O)c1cccc(NC(=O)CN(C)S(=O)(=O)c2ccc(-c3cocn3)s2)c1 | 1.77%
28 | Cc1nc2cc(NC(=O)Nc3cccc(F)c3)ccc2n1C | 14.2% (active)
29 | O=C(Nc1ccc2oc(-c3ccccc3F)nc2c1)c1ccco1 | 14.8% (active)
30 | O=C(Nc1ccc(F)cc1)C(CCc1ccccc1)N1CCN(CC(=O)N2CCCC2)CC1 (stereo not drawn) | -2.94%
31 | CC(=O)Nc1ccc(OC[C@@H](O)CN2CCC(C(O)(c3ccccc3)c3ccccc3)CC2)cc1 | 2.46%
32 | CSc1ccc(Oc2cccc3c2S(=O)(=O)N([C@H](C)c2ccccc2)C[C@@H](COCc2ccccc2)O3)cc1C | 1.48%
33 | CC(C)(C)c1csc(NC2=NS(=O)(=O)c3ccccc32)n1 | 19.4% (active)
34 | CCNc1nc(-c2cc3ccccc3o2)cs1 | 12.5% (active)
35 | COC(=O)c1c(C(=O)OC)c(-c2cccc(C)c2)n2c1CS(=O)C2 (stereo not drawn) | 2.79%
36 | Cc1cccc(N(CC(=O)Nc2ccc(-c3nc4ccc(C)cc4s3)cc2)S(C)(=O)=O)c1 | 15% (active)
37 | COC1=C[C@H](C(=O)NCCNC(C)=O)[C@H](C)[C@@H](c2ccccc2)CC1=O | -1.27%
38 | CN1CCN(NC(=O)c2ccc(S(=O)(=O)N3CCCCCC3)cc2)CC1 | -0.88%
39 | Cc1ccc(-n2c(SCC(=O)Nc3cccc4ccccc34)nnc2-c2ccccn2)cc1 | -2.36%
40 | Cc1cc(C)c(C#N)c(SCC(=O)NN2CC(=O)N(c3ccccc3F)CC2=O)n1 | -2.6%

Row | SMILES | activation
41 | N#Cc1ccc(OCCCN2CCC(C(O)(c3ccccc3)c3ccccc3)CC2)c(F)c1 | 0.54%
42 | COc1ccc(OC)c(NC(=O)C2CCCN2S(=O)(=O)c2ccc3c(c2)CC(C)N3C(C)=O)c1 (stereo not drawn) | -2.45%
43 | Cc1ccccc1CN1CCCCC(NC(=O)c2cccc(C#N)c2)C1=O (stereo not drawn) | -2.73%
44 | C[C@@H](CN1C2=NC[C@@H](Cc3ccccc3)N2C[C@H]1Cc1ccc(O)cc1)NC(=O)CCC1CCCCC1 | 1.3%
45 | O=C(Nc1ccccc1Cl)c1ccc2nsnc2c1 | 12.6% (active)
46 | CC(C)C(=O)Nc1c(C(=O)c2ccc(F)cc2)oc2ccccc12 | -0.79%
47 | CCCNC(=O)C1CC(=O)N(c2ccc(OCc3ccccc3)cc2)C1 (stereo not drawn) | 11% (active)
48 | COc1cccc(-c2nnc(SCCOc3ccc4c(C)cc(=O)oc4c3)o2)c1 | -0.66%
49 | COC(=O)[C@]12C[C@H](CC(=O)NCC34CC5CC(CC(C5)C3)C4)C(=O)N(Cc3ccc(Cl)cc3Cl)C1=C[C@H](COCc1ccccc1)O[C@@H]2C | 1.95%
50 | COC(=O)c1cc(S(=O)(=O)N2CCN(C(=O)C3CCCO3)CC2)cn1C (stereo not drawn) | -0.48%
51 | C=CCN(C(=O)[C@@H](CCCC)[C@@H](O)c1ccc(Cl)cc1)c1ccccc1 | 1.69%
52 | O=C(Nc1ccccc1)c1ccc2c(c1)OCCCO2 | 15.1% (active)
53 | CCCc1cc(C(=O)Nc2ccc(Cl)cn2)cs1 | 12.9% (active)
54 | O=[N+]([O-])c1ccc2oc(-c3cccc(O)c3)nc2c1 | 19.1% (active)
55 | COc1cc(/C=C/C(=O)OCC(=O)NCCCc2ccccc2)ccc1O | -1.55%
56 | COC(=O)[C@H](CC(C)C)NS(=O)(=O)c1c(F)cccc1F | -0.44%
57 | C=C(C)C#CC(Cc1ccccc1)NCC1CC1 (stereo not drawn) | 1.34%
58 | Cc1cc(Br)cn2c(Cc3ccccc3C(F)(F)F)c(-c3ccc(Cl)cc3)nc12 | 0.95%
